Among the data in PubChem BioAssay are composite z-score values, retold here.

For the experiment, the system named is Sonic hedgehog protein (Shh). Briefly: Sonic hedgehog microarray binding compounds – biochemical, small-molecule microarray, 635/667 nm fluorescence, primary screen (AID 1151).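 Note: Shh protein binding to compounds spotted on small-molecule microarray slides; score combines spot fluorescence intensity with signal-to-noise across triplicate slides.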 The settings on record: 635 nm fluorescence, higher = more signal.
With `CCOC(=O)CCN1C(=O)[C@H]2[C@H]3[C@H](O)[C@H](O)CC(=NOCC=C(C)CCC=C(C)C)[C@H]3CC[C@H]2C1=O`, the composite z-score is -0.423.
To `CCOC(=O)[C@H](Cc1ccccc1)NC(=O)CCC1CC(OC(=O)NCc2cccc3ccccc23)CC2(CCCC(COC(=O)NCCOc3ccccc3)O2)O1` (stereo not given in full) belongs 0.825.
`CCOC(=O)[C@H](CC(C)C)NC(=O)CCC1CC(OC(=O)NCCc2ccc(F)cc2)CC2(CCCC(COC(=O)NCCCN3CCCC3=O)O2)O1` (stereo not given in full): the composite z-score was determined as 0.894.
To `CC(=O)OC[C@H]1O[C@H](CC=NOC(C)CN2CCCCc3nc(C)c(C)cc32)C=C[C@@H]1OC(C)=O` (stereo not given in full) belongs 1.48.
To `C#CCCCON=C1[C@H]2CCn3c(=O)n([C@@H](CC)c4ccccc4)c(=O)n3[C@H]2[C@H](O)[C@@H]2O[C@H]12` belongs 0.441; to `CO[C@H]1C[C@@H]2C[C@H](O)CC(CC(=O)O[C@@H](C=CCC(C)C)C[C@@H]3CC[C@H](C)[C@@H](C1)O3)O2`, 1.02; to `C=CC[C@@H]1C=C[C@H](ON=C[C@@H](NS(=O)(=O)c2ccc(C)cc2)[C@H](C)C=CCC(=O)OC)[C@@H](CO)O1`, 0.416.
For `CO[C@H]1COC(=O)CCC[C@H](C)[C@@H](OC)COC(=O)CC=C[C@@H]1C` the value was 1.34.
Compound `O=C(NN=C1C[C@@H](O)[C@@H](O)[C@@H]2[C@@H]3C(=O)N(Cc4ccccc4)C(=O)[C@@H]3CC[C@H]12)OCc1ccccc1` gave a composite z-score of 1.06.
To `CCOC(=O)[C@H](CC(C)C)NC(=O)CCC1CC(OC(=O)NCCc2ccc(F)cc2)CC2(CCCC(COC(=O)NCc3cccc4ccccc34)O2)O1` (stereo not given in full) belongs 0.601.
